# Experimental data from the supplement of paper PMC12282887.
# ± gives the standard deviation of the averaged measurements.
# Assays:
# Test in all cases: promoter activity interaction Z-score (Lux/OD deviation from empty-vector control); higher = stronger promoter induction by the compound
# [1] = tested on: E. coli BW25113 acrABp lux reporter
# How it was run: (§1)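 Four 1:2 dilutions of each compound were tested in biological duplicates on E. coli BW25113 carrying low-copy luxCDABE promoter reporters, either wild type or deleted for one of three genes. Cultures of 40 µl LB Lennox in 384-well plates were kept at 37°C and read for OD600 and luminescence every 30 min for 12 h. Integration windows were 0–8 h for wild type and 1–9 h for deletion strains, and wells under 10% of the median growth value were discarded. The score is a Z-transformed residual of growth-normalised luminescence relative to a control fit.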
# [2] = tested on: E. coli BW25113 marRABp lux reporter
# How it was run: as §1
# [3] = tested on: E. coli BW25113 micFp lux reporter
# How it was run: as §1
# [4] = tested on: E. coli BW25113 ompFp lux reporter
# How it was run: as §1
# [5] = tested on: E. coli BW25113 robp lux reporter
# How it was run: as §1
# [6] = tested on: E. coli BW25113 soxSp lux reporter
# How it was run: as §1
# [7] = tested on: E. coli BW25113 tolCp lux reporter
# How it was run: as §1
# [8] = 19 µg/ml, genetic background: wild type
# [9] = 19 µg/ml, genetic background: ΔmarA
# [10] = 19 µg/ml, genetic background: Δrob
# [11] = 19 µg/ml, genetic background: ΔsoxS
# [12] = 38 µg/ml, genetic background: wild type
# [13] = 38 µg/ml, genetic background: ΔmarA
# [14] = 38 µg/ml, genetic background: Δrob
# [15] = 38 µg/ml, genetic background: ΔsoxS
# [16] = 76.1 µg/ml, genetic background: wild type
# [17] = 76.1 µg/ml, genetic background: ΔmarA
# [18] = 76.1 µg/ml, genetic background: Δrob
# [19] = 76.1 µg/ml, genetic background: ΔsoxS
# [20] = 152.1 µg/ml, genetic background: wild type
# [21] = 152.1 µg/ml, genetic background: ΔmarA
# [22] = 152.1 µg/ml, genetic background: Δrob
# [23] = 152.1 µg/ml, genetic background: ΔsoxS
smiles,measurement,setting,value
COc1cc(C=O)ccc1O [Vanillin],promoter activity interaction Z-score,[1]; [8],-0.0924 ± 0.22
same,promoter activity interaction Z-score,[1]; [9],-1.01 ± 0.36
same,promoter activity interaction Z-score,[1]; [10],-0.237 ± 0.036
same,promoter activity interaction Z-score,[1]; [11],-0.38 ± 0.04
same,promoter activity interaction Z-score,[1]; [12],-0.3 ± 0.17
same,promoter activity interaction Z-score,[1]; [13],0.134 ± 0.85
same,promoter activity interaction Z-score,[1]; [14],-0.312 ± 0.14
same,promoter activity interaction Z-score,[1]; [15],-0.79 ± 0.35
same,promoter activity interaction Z-score,[1]; [16],-0.108 ± 0.02
same,promoter activity interaction Z-score,[1]; [17],-0.501 ± 0.51
same,promoter activity interaction Z-score,[1]; [18],-0.406 ± 0.017
same,promoter activity interaction Z-score,[1]; [19],-0.409 ± 0.11
same,promoter activity interaction Z-score,[1]; [20],0.0819 ± 0.4
same,promoter activity interaction Z-score,[1]; [21],-0.204 ± 0.85
same,promoter activity interaction Z-score,[1]; [22],-0.28 ± 0.056
same,promoter activity interaction Z-score,[1]; [23],-0.339 ± 0.24
same,promoter activity interaction Z-score,[2]; [8],-0.156 ± 0.018
same,promoter activity interaction Z-score,[2]; [9],-0.451 ± 0.34
same,promoter activity interaction Z-score,[2]; [10],0.0366 ± 0.23
same,promoter activity interaction Z-score,[2]; [11],-0.21 ± 0.21
same,promoter activity interaction Z-score,[2]; [12],0.304 ± 0.065
same,promoter activity interaction Z-score,[2]; [13],0.0122 ± 0.2
same,promoter activity interaction Z-score,[2]; [14],0.119 ± 0.4
same,promoter activity interaction Z-score,[2]; [15],-0.0492 ± 0.056
same,promoter activity interaction Z-score,[2]; [16],0.913 ± 0.07
same,promoter activity interaction Z-score,[2]; [17],0.599 ± 0.31
same,promoter activity interaction Z-score,[2]; [18],0.595 ± 0.066
same,promoter activity interaction Z-score,[2]; [19],0.224 ± 0.12
same,promoter activity interaction Z-score,[2]; [20],1.28 ± 0.41
same,promoter activity interaction Z-score,[2]; [21],1.702 ± 0.0098
same,promoter activity interaction Z-score,[2]; [22],1.077 ± 0.0082
same,promoter activity interaction Z-score,[2]; [23],0.812 ± 0.084
same,promoter activity interaction Z-score,[3]; [8],0.414 ± 0.3
same,promoter activity interaction Z-score,[3]; [9],0.0708 ± 0.21
same,promoter activity interaction Z-score,[3]; [10],0.348 ± 0.34
same,promoter activity interaction Z-score,[3]; [11],0.261 ± 0.29
same,promoter activity interaction Z-score,[3]; [12],0.827 ± 0.47
same,promoter activity interaction Z-score,[3]; [13],0.117 ± 0.12
same,promoter activity interaction Z-score,[3]; [14],0.608 ± 0.26
same,promoter activity interaction Z-score,[3]; [15],0.255 ± 0.57
same,promoter activity interaction Z-score,[3]; [16],1.55 ± 0.57
same,promoter activity interaction Z-score,[3]; [17],0.0617 ± 0.059
same,promoter activity interaction Z-score,[3]; [18],0.54 ± 0.19
same,promoter activity interaction Z-score,[3]; [19],0.822 ± 0.14
same,promoter activity interaction Z-score,[3]; [20],1.67 ± 0.3
same,promoter activity interaction Z-score,[3]; [21],0.484 ± 0.14
same,promoter activity interaction Z-score,[3]; [22],1.27 ± 0.44
same,promoter activity interaction Z-score,[3]; [23],1.36 ± 0.11
same,promoter activity interaction Z-score,[4]; [8],-0.994 ± 0.24
same,promoter activity interaction Z-score,[4]; [9],-1.33 ± 0.62
same,promoter activity interaction Z-score,[4]; [10],-1.05 ± 0.28
same,promoter activity interaction Z-score,[4]; [11],-0.69 ± 0.026
same,promoter activity interaction Z-score,[4]; [12],-0.89 ± 0.22
same,promoter activity interaction Z-score,[4]; [13],-1.03 ± 0.49
same,promoter activity interaction Z-score,[4]; [14],-0.857 ± 0.061
same,promoter activity interaction Z-score,[4]; [15],-0.75 ± 0.044
same,promoter activity interaction Z-score,[4]; [16],-0.551 ± 0.35
same,promoter activity interaction Z-score,[4]; [17],-1.2 ± 0.46
same,promoter activity interaction Z-score,[4]; [18],-0.873 ± 0.084
same,promoter activity interaction Z-score,[4]; [19],-0.372 ± 0.057
same,promoter activity interaction Z-score,[4]; [20],-0.504 ± 0.27
same,promoter activity interaction Z-score,[4]; [21],-0.917 ± 0.56
same,promoter activity interaction Z-score,[4]; [22],-0.507 ± 0.057
same,promoter activity interaction Z-score,[4]; [23],0.0107 ± 0.52
same,promoter activity interaction Z-score,[5]; [8],-0.0267 ± 0.12
same,promoter activity interaction Z-score,[5]; [9],-0.748 ± 0.21
same,promoter activity interaction Z-score,[5]; [10],-0.428 ± 0.024
same,promoter activity interaction Z-score,[5]; [11],-0.184 ± 0.93
same,promoter activity interaction Z-score,[5]; [12],-0.354 ± 0.066
same,promoter activity interaction Z-score,[5]; [13],0.11 ± 0.23
same,promoter activity interaction Z-score,[5]; [14],-0.287 ± 0.54
same,promoter activity interaction Z-score,[5]; [15],-0.138 ± 0.42
same,promoter activity interaction Z-score,[5]; [16],-0.265 ± 0.18
same,promoter activity interaction Z-score,[5]; [17],-0.307 ± 0.11
same,promoter activity interaction Z-score,[5]; [18],-0.399 ± 0.16
same,promoter activity interaction Z-score,[5]; [19],-0.0986 ± 0.36
same,promoter activity interaction Z-score,[5]; [20],0.841 ± 1.6
same,promoter activity interaction Z-score,[5]; [21],0.111 ± 0.07
same,promoter activity interaction Z-score,[5]; [22],-0.463 ± 0.3
same,promoter activity interaction Z-score,[5]; [23],0.223 ± 0.32
same,promoter activity interaction Z-score,[6]; [8],-0.29 ± 0.1
same,promoter activity interaction Z-score,[6]; [9],-0.185 ± 0.056
same,promoter activity interaction Z-score,[6]; [10],0.0115 ± 0.23
same,promoter activity interaction Z-score,[6]; [11],-0.409 ± 0.11
same,promoter activity interaction Z-score,[6]; [12],-0.279 ± 0.037
same,promoter activity interaction Z-score,[6]; [13],-0.201 ± 0.018
same,promoter activity interaction Z-score,[6]; [14],0.0294 ± 0.17
same,promoter activity interaction Z-score,[6]; [15],-0.314 ± 0.082
same,promoter activity interaction Z-score,[6]; [16],-0.117 ± 0.062
same,promoter activity interaction Z-score,[6]; [17],-0.32 ± 0.06
same,promoter activity interaction Z-score,[6]; [18],-0.186 ± 0.072
same,promoter activity interaction Z-score,[6]; [19],-0.321 ± 0.11
same,promoter activity interaction Z-score,[6]; [20],-0.196 ± 0.03
same,promoter activity interaction Z-score,[6]; [21],-0.205 ± 0.12
same,promoter activity interaction Z-score,[6]; [22],-0.225 ± 0.11
same,promoter activity interaction Z-score,[6]; [23],-0.367 ± 0.18
same,promoter activity interaction Z-score,[7]; [8],0.0479 ± 0.73
same,promoter activity interaction Z-score,[7]; [9],-0.119 ± 0.31
same,promoter activity interaction Z-score,[7]; [10],0.58 ± 0.34
same,promoter activity interaction Z-score,[7]; [11],0.597 ± 0.78
same,promoter activity interaction Z-score,[7]; [12],0.657 ± 0.53
same,promoter activity interaction Z-score,[7]; [13],0.25 ± 0.54
same,promoter activity interaction Z-score,[7]; [14],0.749 ± 0.62
same,promoter activity interaction Z-score,[7]; [15],-0.627 ± 0.44
same,promoter activity interaction Z-score,[7]; [16],0.993 ± 0.047
same,promoter activity interaction Z-score,[7]; [17],-0.352 ± 0.71
same,promoter activity interaction Z-score,[7]; [18],-0.533 ± 0.45
same,promoter activity interaction Z-score,[7]; [19],0.305 ± 0.97
same,promoter activity interaction Z-score,[7]; [20],-0.199 ± 0.18
same,promoter activity interaction Z-score,[7]; [21],-0.469 ± 1
same,promoter activity interaction Z-score,[7]; [22],0.503 ± 0.78
same,promoter activity interaction Z-score,[7]; [23],1.07 ± 1.8
